According to PubChem BioAssay AID463190 (Sanford-Burnham Center for Chemical Genomics, 2010):
About 7,300 (2.2%) of roughly 330,000 compounds were called active. The sample holds actives, similar compounds and a random draw of the others, so the mix is not that of the screen.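 The calls were made as follows: active = inhibition of at least 40%; inactive = the rest.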

Assay: growth inhibitors of tim10-1 mutant yeast, primary screen, luminescence, uHTS (AID 463190);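 also: mutant grown at 25 °C; 0% = DMSO wells with yeast and 100% = wells holding no yeast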
Conditions: S. cerevisiae tim10-1 ts strain growth, BacTiter-Glo, 24 h; at 20 µM; stronger effect = higher value

| SMILES | inhibition |
| --- | --- |
| COC(=O)c1sccc1NC(=O)COc1ccc(Cl)cc1 | 7.8% (inactive) |
| C/C=C/C=C/C(=O)OCC(=O)Nc1ccc(Cl)cc1 | 15.8% (inactive) |
| O=C(/C=C/c1cccs1)c1cc(Cl)ccc1OC(=O)N1CCOCC1 | 50.2% (active) |
| O=C(NCCN1C(=O)S/C(=C\c2cccnc2)C1=O)c1cccc(OC(F)F)c1 | 40.4% (active) |
| CCOC12CC(C)(C)CC(C)(CC3=C1C(=O)CC(C)(C)C3)C2 (stereo not drawn) | 17.6% (inactive) |
| COc1ccc(C(=O)Nc2cc(C)c(NC(=O)c3ccccc3OC)cn2)cc1 | -34.5% (inactive) |
| CCC(NC(=O)c1ccccc1NC(=O)c1ccccc1)C(=O)NNC(=O)CSc1nc2ccccc2o1 (stereo not drawn) | 11% (inactive) |
| Oc1[nH]c2ccc(Br)cc2c1N=Nc1nn[nH]n1 | 16.7% (inactive) |
| Cc1ccc(S(=O)(=O)N2CCN(C(=O)CSc3cc(C)ccc3C)CC2)c(C)c1 | 23.1% (inactive) |
| O=C1c2ccccc2C(=O)c2c1cccc2N1CCN(C/C=C/c2ccccc2)CC1 | 23.3% (inactive) |
| CCN(CC(=O)Nc1ccccc1C(=O)NC1CC1)Cc1cccs1 | 17.5% (inactive) |
| Cc1ccc(C(=O)/C=C/c2c(C)nn(-c3ccccc3)c2Cl)cc1 | 42.7% (active) |
| N#CCOc1ccc(C2=NO[C@@H]3[C@@H]4C[C@@H]([C@H]5C(=O)N(c6ccc7c(c6)OCO7)C(=O)[C@@H]45)[C@H]23)cc1 | 18.3% (inactive) |
| O=C(Nc1ccc(C(=O)NCc2ccccc2Cl)cc1)C1=CSCCO1 | -4.56% (inactive) |
| Cn1c(SCC(=O)Nc2ccc(N3CCOCC3)cc2)nnc1C(F)(F)F | -4.28% (inactive) |
| CN(C)CCNc1ccc(-c2n[nH]c(=O)c3ccccc23)cc1[N+](=O)[O-] | 1.37% (inactive) |
| CCOC(=O)c1c(C)oc2ccc(OCC(=O)N(CC)CC)cc12 | 14.2% (inactive) |
| O=C(O)CCCC(=O)N1N=C(c2ccco2)CC1c1ccco1 (stereo not drawn) | -34.5% (inactive) |
| Cc1nonc1OCCn1nnnc1N | 4.98% (inactive) |
| CCCCn1c(N)c(N(CCC(C)C)C(=O)COC(=O)c2ccc(CC)cc2)c(=O)[nH]c1=O | 9.31% (inactive) |

| SMILES | inhibition |
| --- | --- |
| O=C(c1cc2cc(F)ccc2[nH]1)N1CCN(c2ccc(F)cc2)CC1 | -10.5% (inactive) |
| CCCc1cc(-c2nc(-c3ccc(C)cc3)cs2)ccn1 | 42.5% (active) |
| O=C(c1cnc(Cl)c(Cl)c1)N1CCN(S(=O)(=O)c2ccc(F)cc2)CC1 | 3.46% (inactive) |
| O=C(Nc1nnc(-c2ccc(Cl)cc2)o1)c1ccccc1Br | 6.25% (inactive) |
| COCCCn1c(SCc2cccc(OC)c2)nc2cc(OC)c(OC)cc2c1=N | 28.6% (inactive) |
| O=C(NC1CCCC1)c1cc(-c2ccccc2)on1 | -21.5% (inactive) |
| COCCN(CCOC)c1nc(N)c2c(N)nc3c(c2c1C#N)CC(=O)N3Cc1ccc(Cl)cc1 | 28.9% (inactive) |
| COc1ccc(CNC(=O)COC(=O)/C=C/c2ccc(S(=O)(=O)N3CCOCC3)cc2)cc1 | 20% (inactive) |
| O=C(/C=C/c1c(F)cccc1Cl)Nc1nn[nH]n1 | 10.7% (inactive) |
| C=CCNC(=O)c1ccccc1SCc1c(C)noc1C | 18% (inactive) |
| CSc1nnc(C2CCCN(CC(=O)Nc3ccccc3N3CCOCC3)C2)n1C(C)C (stereo not drawn) | -3.94% (inactive) |
| Nc1cccc(-c2cc(-c3ccccc3)nc(-c3cccc(N)c3)n2)c1 | 26.4% (inactive) |
| CN(CC(=O)Nc1c(Cl)cccc1Cl)C(=O)c1ccncc1 | 1.02% (inactive) |
| O=C(Nc1c(Cl)cccc1Cl)C1CCC1 | 18.6% (inactive) |
| O=C(c1cc(COc2cccc(C(F)(F)F)c2)on1)N1CCSCC1 | 26.2% (inactive) |
| O=C(/C=C(O)/C=C/c1ccc(O)cc1)/C=C/c1ccc(O)cc1 | 4.38% (inactive) |
| O=C(COC(=O)c1ccc(S(=O)(=O)N2CCc3ccccc3C2)cc1)NC(=O)NCc1ccco1 | 0.504% (inactive) |
| O=C(NCc1ccccc1Cl)c1csc2c1CCCCC2 | 12.3% (inactive) |
| CC(=O)Oc1ccc(C(=O)Nc2nccs2)cc1 | 8.42% (inactive) |
| C=CCNC(=S)N1CCN(CCN=Cc2c(C)[nH]n(-c3ccc([N+](=O)[O-])cc3)c2=O)CC1 | 43.4% (active) |

| SMILES | inhibition |
| --- | --- |
| O=C(CSc1nccn1-c1cccc(F)c1)NC1CCCC1 | -5.65% (inactive) |
| Cc1ccc(Oc2nc(-c3ccccn3)nc3ccccc23)cc1 | 44.9% (active) |
| CCn1nc(C)c(NC(=O)/C=C/c2ccc(OC)c(COc3ccc(Br)cc3)c2)c1C | 52.1% (active) |
| Cc1c2cnn(CC(=O)NCCCN3CC(C)CC(C)C3)c(=O)c2c(C)n1Cc1ccc(Cl)cc1 (stereo not drawn) | -4.29% (inactive) |
| Cc1nn(-c2ccccc2)c2c1C(c1ccc(F)cc1)C(C#N)=C(N)O2 (stereo not drawn) | 24% (inactive) |
| O=C(CC1N=C2c3ccccc3N=C(SCc3ccccc3Cl)N2C1=O)NCc1ccco1 (stereo not drawn) | 24.8% (inactive) |
| Cc1ccccc1C(=O)NNC(=O)CN1C(=O)c2ccccc2C1=O | 23.4% (inactive) |
| c1c2c(cc3sc(N4CCCCC4)nc13)OCCO2 | 43.1% (active) |
| CCc1ccc(C(=O)NC(=S)Nc2ccccc2N2CCOCC2)cc1 | 40.2% (active) |
| N#CC1(C#N)C(C(=O)C23CC4CC(CC(C4)C2)C3)C12CCOCC2 (stereo not drawn) | 47.6% (active) |
| COc1c(C)c2c(c(O)c1C/C=C(\C)CCC(=O)O)C(=O)OC2 | 4.45% (inactive) |
| O=[N+]([O-])c1ccccc1S(=O)(=O)Nc1cccc2cccnc12 | 34.8% (inactive) |
| COc1ccc(N(CC(=O)Nc2cc(OC)ccc2OC)S(=O)(=O)c2c(C)noc2C)cc1 | 29.9% (inactive) |
| COc1ccc(C(=O)COC(=O)CNC(=O)c2cccs2)cc1Br | -2.83% (inactive) |
| COc1c(C(=O)N2CCCC2)ccc2ccccc12 | 6% (inactive) |
| S=c1[nH]nc(-c2ccco2)n1/N=C/c1ccc(Br)s1 | 22.5% (inactive) |
| Cc1ccc2c(c1)C1CN(C)CCC1N2S(=O)(=O)c1ccc(Oc2ccc([N+](=O)[O-])cc2)cc1 (stereo not drawn) | 43.1% (active) |
| COc1ccc(CS(=O)/C(Cl)=C(/Cl)C(=O)Nc2ccc(OC)nc2)cc1 (stereo not drawn) | 41% (active) |
